# Data: paper PMC5540273 (PLoS ONE, 2017)
# Tested on: KIT
# 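Also: kd values determined as follow-up on hits from a single-replicate KINOMEscan panel screen.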
row,SMILES,Kd
1,CC(=O)Nc1nc2cnc(Nc3cc(NC(=O)c4cccc(CCC#N)c4)ccc3C)nc2s1,> 10000 nM
2,Cc1ccc(NC(=O)Nc2cccc(C(F)(F)F)c2)cc1 [GSK955403],240 nM
3,Cc1ccc(NC(=O)Nc2cccc(Cl)c2)cc1-c1ccc(C(=O)Nc2ccncc2)cc1 [GSK1398468],180 nM
4,Cn1ccc2ncnc(Oc3ccc(NC(=O)Nc4ccccc4)cc3)c21,0.6 nM
5,COC(=O)c1c(-c2ccccc2)c2cc(C(=O)O)ccc2c(=O)n1Cc1ccccc1,100 nM
6,Cc1ccc(NC(=O)Nc2cc(C(C)(C)C)nn2-c2ccccc2)cc1 [GSK1014915],260 nM
7,Cc1cccc(-c2nc(-c3ccc(S(C)(=O)=O)cc3)sc2-c2ccnc(NCCc3ccccc3)c2)c1,120 nM
8,CC(C)(C)c1ccc(C(=O)Nc2cn3cc(-c4cccnc4)ccc3n2)cc1,320 nM
9,O=C(Nc1ccccc1)Nc1cccc(Oc2ccc3nccn3n2)c1,0.94 nM
10,COC(=O)c1c(-c2ccccc2)c2cc(OC)ccc2c(=O)n1Cc1ccccc1,170 nM
11,Cc1ccc(C(=O)Nc2ccc(Nc3ccnc4cc(-c5ccccn5)ccc34)cc2O)cc1.Cl [GW440146],2200 nM

# Tested on: LCK
row,SMILES,Kd
1,Cc1ccccc1-n1cnc2c(N)ncnc21 [SKF-97510],> 10000 nM
2,COc1cc2nccc(Nc3ccc(NC(=O)c4ccc(C)cc4)c(O)c3)c2cc1OC.Cl [GW440132],560 nM
3,Cc1ccc(C(=O)Nc2ccc(Nc3ccnc4cc(-c5ccccn5)ccc34)cc2O)cc1.Cl [GW440146],260 nM

# Tested on: T1, LOK
# T1 construct: gene STK10
row,SMILES,Kd
1,COc1cc2ncn(-c3cc(OCC4CCCO4)c(C(N)=O)s3)c2cc1OC (stereo not shown) [GSK204607],100 nM
2,Cn1ccc2ncnc(Oc3ccc(NC(=O)Nc4ccccc4)cc3)c21,280 nM
3,Cc1nnc(-c2ccc3occ(-c4ccc(S(C)=O)cc4)c3c2)[nH]1 (stereo not shown),> 10000 nM
4,Cn1ccc2ncnc(Oc3ccc(Nc4nc5ccccc5[nH]4)cc3)c21,200 nM

# Tested on: LTK
row,SMILES,Kd
1,Nc1ncnc2[nH]c(-c3ccccc3)nc12 [AH5015],> 10000 nM
2,O=C1NC(=O)C(N2CCc3ccccc32)=C1c1ccccc1Cl [SB-373598],> 10000 nM
3,O=C(O)COc1ncnc2cc(-c3ccc4[nH]ncc4c3)sc12,> 10000 nM

# Tested on: T2, MEK5
# T2 construct: gene MAP2K5
row,SMILES,Kd
1,COc1cc2ncn(-c3cc(OCC4CCCO4)c(C(N)=O)s3)c2cc1OC (stereo not shown) [GSK204607],81 nM
2,Cl.NC(=O)c1cccc(Nc2nccc(Nc3ccc(Oc4cccc(Cl)c4)c(Cl)c3)n2)c1 [GW659008],34 nM
3,COc1cccc(NC(=O)NC2CCN(c3ccnc(Nc4ccc(F)cc4)n3)C2)c1 (stereo not shown) [GSK1379721],500 nM
4,COc1ccc(CNC(=O)NC2CCN(c3ccnc(Nc4cc(OC)c(OC)c(OC)c4)n3)C2)cc1 (stereo not shown) [GSK1379748],95 nM
5,COc1cc2nccc(Nc3ccc(NC(=O)c4ccc(C)cc4)c(O)c3)c2cc1OC.Cl [GW440132],8.7 nM
6,COc1cc(Nc2nccc(N3CCC(NC(=O)Nc4cc(C)ccc4C)C3)n2)cc(OC)c1OC (stereo not shown) [GSK1379762],53 nM
7,CC(C)(C)c1ccc(C(=O)Nc2cn3cc(-c4cccnc4)ccc3n2)cc1,190 nM
8,COc1cc2ncnc(Nc3ccc4nc(-c5ccccc5)[nH]c4c3)c2cc1OC.Cl [GW282450],670 nM
9,Cc1ccc(C(=O)Nc2ccc(Nc3ccnc4cc(-c5ccccn5)ccc34)cc2O)cc1.Cl [GW440146],4.7 nM
10,COc1ccc(Nc2nccc(-c3cccc(NC(=O)c4cc5cc(F)ccc5[nH]4)c3)n2)cc1 [GSK1229782],200 nM
11,Cn1cncc1-c1ccc2ncnc(Nc3ccc(OCc4ccccc4)cc3)c2c1 [GW320571],450 nM
12,Cl.O=C(Nc1cccc(-c2nn3ncccc3c2-c2ccnc(Nc3cccnc3)n2)c1)c1c(F)cccc1F [GSK312879],230 nM
13,Fc1cc(Cl)ccc1Nc1ccnc2cc(-c3ccc(CN4CCCCC4)o3)ccc12 [GW560116],890 nM
